Bioassay records as filed in PubChem BioAssay.
Eya2 inh: Eya2 (human) phosphatase inhibition. 330,000 compounds, 0.006% hits. recombinant Eya2, OMFP fluorescence dephosphorylation (OMFP is methylfluorescein phosphate). O00167. Potency, µM (doses to about 76.9 µM), for inactives: top-dose activity, negative = inhibition, usual class: inhibitors. AID 488837; note: potency is the fitted concentration of half-maximal effect; % is set by controls: 0 for no effect and ±100 for the full control effect
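Eya2 (0.2 uM) preincubated 10 min at ambient with compound, then OMFP substrate added at 50 uM; 10 min reaction in 50 mM HEPES pH 7.5, 50 mM NaCl, 5 uM MgCl2, 0.05% BSA, 1 mM DTT. Fluorescence read at Ex 485/Em 525 nm.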
GALK inhibitor: galactokinase (human) inhibition. Potency, µM (titrated, usually from 57.5 µM), for inactives: top-dose activity change, negative = inhibition, usual class: inhibitors. 270,000 compounds, 0.007% hits. P51570. Purified GALK, Kinase-Glo residual ATP luminescence; note: potency is the fitted concentration of half-maximal effect; % is set by controls: 0 for no effect and ±100 for the full control effect
Target sequence (P51570 whole entry, looked up): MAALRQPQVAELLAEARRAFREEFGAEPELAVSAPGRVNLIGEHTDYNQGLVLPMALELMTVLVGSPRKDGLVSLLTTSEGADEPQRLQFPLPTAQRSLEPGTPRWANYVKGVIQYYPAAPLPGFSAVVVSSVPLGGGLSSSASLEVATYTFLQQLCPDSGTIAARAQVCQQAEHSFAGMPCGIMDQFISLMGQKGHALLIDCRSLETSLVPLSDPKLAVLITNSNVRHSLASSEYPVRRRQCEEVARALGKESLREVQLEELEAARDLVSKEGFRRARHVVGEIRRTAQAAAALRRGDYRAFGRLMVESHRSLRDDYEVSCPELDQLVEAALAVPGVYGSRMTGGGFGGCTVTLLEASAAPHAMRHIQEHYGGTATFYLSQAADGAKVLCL
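5 nM enzyme, 35 uM ATP, 100 uM galactose, 20 mM HEPES pH8.0, 5 mM MgCl2; 1 h RT; residual ATP by Kinase-Glo Plus luminescence, qHTS format.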
USP2a inh: blocks human ubiquitin-specific protease USP2a; USP2 core, Ub-CHOP2 coupled fluorogenic reporter, 485/531; Potency, µM (top dose mostly 38.3 µM), for inactives: at the top dose activity change, negative = inhibition, usual class: inhibitors; 330,000 compounds, 0.01% hits; AID 463254;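 note: potency is the fitted concentration of half-maximal effect; plate controls were DMSO wells for no effect and full inhibition by NEM control for full effect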
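USP2 core (10nM final) preincubated 30min RT with compound in 20mM Tris-HCl pH 8.0, 2mM CaCl2, 2mM beta-mercaptoethanol, 0.05% CHAPS; 25nM Ub-CHOP2 plus 25nM reporter substrate added, fluorescence (Ex485/Em531) read after 60min.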
D1 antag: blocks dopamine activation of the human D1 receptor; P21728; HEK293 TREx D1 cells, calcium flux, dopamine EC80; stronger effect = lower value; activity change, negative = inhibition, % at 10 µM; 360,000 compounds, 3.2% hits; AID 504652; in the data active = activity change below about -30%; note: % is set by controls: 0 for no effect and ±100 for the full control effect
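Tetracycline-induced HEK293 T-REx cells with force-coupled D1 receptor were loaded with a no-wash calcium dye. Compound was added after a 10 s baseline and read kinetically for 180 s; EC80 dopamine was then added and calcium flux followed another 180 s.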
D1 ag: activates the human D1 dopamine receptor; HEK293 T-REx D1 cells, calcium flux, agonist mode; 360,000 compounds, 1% hits; activation, % at 2 µM; AID 504660; in the data active = activation above about 30%; note: 0% is about no effect
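Tetracycline-induced HEK293 TREx D1 cells, force-coupled to calcium signalling, were dye-loaded with a no-wash calcium kit. Compound was pin-added after a 10 s baseline. Fluorescence was read kinetically at 1 cycle/s for 180 s, with calcium rises flagged as agonism.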
D1 PAM: potentiators of human D1 dopamine receptor; potentiation, % at 10 µM; 360,000 compounds, 0.036% hits; HEK293 TREx D1 cells, calcium flux, dopamine EC20 potentiation; P21728; in the data active = potentiation above about 30%; note: 0% is about no effect
* hit, by the source's call; u = inconclusive; x = no result shown; ! = not confirmed by another sample. The list is not random: actives were taken first. Their share in the collection is about 3.9%. Unless noted, calls come from the whole dose curve; as a rule, active = well fitted inhibition curve with a large enough effect; inconclusive = small, poorly fitted or top-dose-only effect, or effect the other way; inactive = flat fitted curve, though single readings scatter.

SMILES | Eya2 inh | GALK inhibitor | USP2a inh | D1 antag | D1 ag | D1 PAM
Cc1ccc(C2C(C(=O)O)c3ccccc3C(=O)N2C)c(C)c1 (configuration not stated) | 16.4% | x | 4.6% | -39.8* | 1.7 | 2.3
CC(C)n1cc(CN2CCC(C(=O)Nc3cccc(-c4cccc(Cl)c4)c3)CC2)cn1 | 7.0% | 1.4% | -0.7% | -21.0 | 40.5* | -4.5
CCOC(=O)c1c(C)[nH]c(C)c1S(=O)(=O)NCCN1CCN(c2ccccc2F)CC1 | -3.2% | -7.8% | 3.8% | -79.4* | 2.1 | -20.2
CCCCNC(=S)Nc1ccc(-c2nc3ccc(C)cc3s2)cc1 | 1.5% | x | 1.3% | -46.8* | 3.5 | -9.6
CC(NC(=O)Cn1c(=O)oc2cc(S(=O)(=O)NCc3ccccc3)ccc21)c1ccccc1 (configuration not stated) | x | x | x | 5.0 | 3.8 | -5.3
Cc1nc(-c2ccc(S(=O)(=O)NCc3ccc(F)cc3)cc2)co1 | x | x | x | -55.8* | 1.1 | -1.7
O=C1CCc2cc(OCCCCc3nnnn3C3CCCCC3)ccc2N1 | -0.3% | 4.3% | 6.6% | -42.5*! | 8.5 | -3.1
Cc1csc(NC(=O)c2cc3c(s2)CCCCC3)n1 | -9.5% | 0.2% | -0.2% | 1.6 | 3.1 | 0.4
Cc1ccc(C)c(S(=O)(=O)N2CCN(C(=O)Cc3c(F)cccc3Cl)CC2)c1 | -1.7% | x | 0.3% | 13.2 | 2.4 | 7.8
COc1ccc(C(=O)Nc2ccc(Nc3ccccc3)cc2)cc1[N+](=O)[O-] | -8.9% | -0.9% | -0.1% | -18.7 | 5.0 | -2.0
COc1ccc(NC(=O)NNC(=O)COc2ccc3cc(Br)ccc3c2)c(OC)c1 | 4.5% | -5.0% | 0.2% | -32.5* | 5.4 | -1.4
Cc1ccc(S(=O)(=O)N2CCC(=O)N(CCOC(=O)Nc3ccccc3C)CC2)cc1 | 6.0% | x | -1.1% | -31.0* | -4.1 | -5.9
COc1ccccc1C(=O)Oc1ccc(C(C)(C)C)cc1 | -13.5% | 0.4% | 0.6% | -4.9 | 5.2 | 8.4
CCC(=O)Nc1cccc(NC(=O)c2ccc(C)cc2Cl)c1 | 2.9% | 4.8% | 4.3% | -46.2* | 0.5 | -4.5
COc1ccccc1C(=O)Nc1ccccc1C(=O)OCc1cc(=O)n2c(C)csc2n1 | x | x | x | -2.6 | 4.2 | 0.1
O=C(Cn1c(=O)n(Cc2ccc3c(c2)OCO3)c(=O)c2oc3ccccc3c21)Nc1ccccc1F | x | x | x | 5.8 | 3.8 | -1.2
CCCCCCC(=O)N/N=C(\C)Cc1ccccc1 | 1.8% | 2.1% | 5.5% | -3.2 | 6.5 | -4.8
O=C(NCc1ccc2c(c1)OCO2)C(=O)NCC1OCCN1S(=O)(=O)c1ccc(Br)cc1 (configuration not stated) | 14.6% | 0.5% | 0.9% | -7.2 | 7.7 | -5.2
COCCCNC(=O)c1ccc2c(c1)N(Cc1ccccc1)C(=O)c1ccccc1S2 | x | x | x | 0.4 | -1.6 | 0.5
O=C(Oc1coc(CSc2ncccn2)cc1=O)c1ccc(Br)o1 | -5.6% | -0.9% | 0.4% | -11.1 | 2.2 | -7.0
CN1C(=O)/C(=C/c2cccc(Cl)c2)Sc2ccc(C(=O)NCc3cccnc3)cc21 | 0.5% | -1.9% | -5.7% | -39.6* | 12.4 | -9.7
CC1=NN(c2ccccc2)C(=O)/C1=C/N(C)C | -23.3% | -0.7% | 0.2% | -13.0 | 0.2 | -1.1
O=C(/C=C/c1ccccc1)N1CCN(Cc2cc(=O)n3nc(-c4ccccc4Cl)sc3n2)CC1 | x | x | x | 19.5 | 0.7 | 2.4
Cc1ccc(-n2cc(C(=O)OCc3ccc(F)c(F)c3)c3ccccc3c2=O)cc1 | x | x | x | 5.8 | 0.7 | -3.7
COc1ccc(C(=O)NC(=S)N2CCN(c3ccccc3OC)CC2)cc1 | -6.6% | -1.8% | 2.0% | -20.9 | 3.4 | x
SMILES | Eya2 inh | GALK inhibitor | USP2a inh | D1 antag | D1 ag | D1 PAM
O=C(NNC(=O)c1ccc2c(=O)n3c(nc2c1)CCC3)c1cccc(Cl)c1 | 2.8% | x | 1.3% | -32.1* | -2.5 | -7.5
CCOC(=O)c1cc(-c2ccc(F)cc2)n(CCC(=O)NC2CCCCC2)c1C | x | x | x | -10.4 | 2.7 | 0.3
CCOC(=O)C1=C(COC(=O)C(CC)c2ccccc2)NC(=O)NC1C (configuration not stated) | -6.8% | x | -5.9% | -35.9* | 2.2 | -6.0
CCOC(=O)c1ccc(/C=C2/C=C(c3ccccc3)N(c3ccc(Cl)c(C(=O)O)c3)C2=O)cc1 | 1.2% | x | 4.7% | 4.1 | 102.9* | -1.2
COc1c(C(=O)Nc2ccc(CN3CCOCC3)cc2)cc2ccccc2c1Br | 9.0% | -4.9% | -1.5% | -30.7* | 13.0 | -2.4
O=C(O)c1ccc(Cn2c(SCc3cc(=O)n4cc(Br)ccc4n3)nc3ccsc3c2=O)cc1 | 5.2% | 10.2% | -0.4% | -30.8* | 1.3 | 4.7
N#Cc1c(-c2ccc(F)cc2)c2c([nH]c1=O)-c1ccccc1OC2 | -9.3% | 1.5% | 1.2% | -5.8 | 1.0 | -1.4
Cn1c(SCC(=O)N2CC(=O)Nc3ccccc32)nc2ccccc2c1=O | -3.6% | x | -5.2% | -3.6 | 0.9 | 3.1
COc1cc2c(cc1OC)C(COc1cccc(C(F)(F)F)c1)N(C(=O)c1ccc(S(=O)(=O)N3CCCC3)cc1)CC2 (configuration not stated) | x | x | x | -10.8 | 3.4 | -2.4
COc1ccc(-c2noc(-c3ccc(NC(C)c4ccccc4)c([N+](=O)[O-])c3)n2)cc1OC (configuration not stated) | x | x | x | -28.5 | 17.3 | -3.0
Cc1ccc2nc3c(cc(C(=O)NCc4ccco4)c(=N)n3C(C)C)c(=O)n2c1 | x | x | x | 8.1 | 2.3 | -1.8
CCn1nnc2cc(C(=O)Nc3ccc(C)cc3Br)ccc21 | x | x | x | -5.3 | 4.5 | -2.4
Cc1ccc(C)c(OCCCNCc2ccccc2)c1 | 7.2% | -0.7% | -0.8% | -0.9 | 20.1 | 4.3
N#Cc1ccc(S(=O)(=O)N2CCCN(c3ccc(C(F)(F)F)cn3)CC2)cc1 | -15.8% | 3.8% | -1.6% | -35.7* | 2.8 | -3.6
COC(=O)c1c(SCC(=O)Nc2cc(C)cc(C)c2)[nH]c2ccccc2c1=O | x | x | x | 12.6 | 4.5 | 1.7
COc1cc(C(=O)OCCNC(=O)c2ccncc2)cc(OC)c1OC | -6.2% | 0.9% | 1.1% | -39.2* | 1.0 | -5.2
C=CCn1c(SCc2ccc(C#N)cc2)nnc1-c1cccc(Cl)c1 | 9.3% | 0.2% | -0.6% | -39.5* | -3.7 | -3.2
COc1ccc(C(=O)NCC(c2ccc(N(C)C)cc2)N2CCCC2)cc1 (configuration not stated) | x | x | x | -5.2 | 4.0 | -0.1
Cc1cccc(N2C(=O)N(Cc3ccc(C(C)(C)C)cc3)c3ccccc3S2(=O)=O)c1 | x | x | x | -47.6* | 1.4 | 1.3
